# Screening results from PubChem.
# Shown are actives, neighbours in structure and some others; about 2.1% of the full set was active somewhere.
# MITF TRPM1 inh: inhibitors of MITF-dependent TRPM1 promoter reporter, primary screen, cell-based, SK-MEL-5, single point, luciferase; AID 488899, 2010; hit rate 0.83% among 330,000; inhibition, % at 12.5 µM; SK-MEL-5 TRPM1 promoter luciferase, 24 h;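 active = mean inhibition across replicates of 60% or more, whatever share of single replicates reaches that level; inconclusive = some that reach 60%, reason not given; inactive = mean inhibition across replicates below 60%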
# Shn3 inh set2: reduction of Shn3 3'UTR firefly luciferase signal, primary screen, Schnurri-3 inhibitor project, cell-based, Clone20 osteoblasts, set 2. inhibition, % at 12.5 µM. AID 588674, 2011. hit rate 0.52% among 360,000. Clone20 osteoblast Shn3 3'UTR firefly luciferase, 24 h;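 active = mean inhibition of at least 75% with every replicate also reaching 75%; inconclusive = mean inhibition at least 75% but some replicate below; inactive = mean inhibition below 75%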;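 note: 0% = median of neutral control wells and 100% = pilot-screen positive control compound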
# PAX8 inh HTS: inhibitors of PAX8-driven TPO luciferase reporter, primary screen, RMG-I cells, single concentration | AID 652154, 2013 | SteadyGlo, 24 h | hit rate 1.2% among 360,000 | inhibition, % at 12.6 µM;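 active = mean replicate inhibition at least 60% with every replicate also reaching 60%; inconclusive = only one of the two criteria is met; inactive = mean below 60% and not all replicates reaching 60%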;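 note: luciferase light reporting Pax8 driven TPO promoter activity; plate controls were median of neutral control wells for no effect and mitoxantrone controls for full effect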
# LMP1 NFkB inh: EBV LMP1-driven NF-kappaB luciferase reporter inhibitors, primary screen, cell-based, luminescence, single point; LMP1-induced NF-kappaB luciferase reporter cells; inhibition, % at 12.5 µM; hit rate 0.69% among 350,000; AID 504558, 2011; in the data active = inhibition above about 41%; inconclusive = no clear call, values can overlap the other calls;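 note: 0% = neutral control wells and 100% = reference inhibitor control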
# aSyn 5UTR inh: MLPCN primary screen, SNCA 5' untranslated region; alpha-synuclein 5'UTR reporter, inhibitor activity; inhibition, % (tested at 7.5 µM); hit rate 0.82% among 300,000; AID 1813, 2009; in the data active = inhibition above about 60%; inconclusive = no clear call, values can overlap the other calls;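 note: H4 neuroglioblastoma cells stably carrying SNCA 5'UTR luciferase fusion; 0% = DMSO wells and 100% = positive control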
# * marks the source's active call; other numbers are inactive results; ? = inconclusive; nt = no result given.
SMILES,MITF TRPM1 inh,Shn3 inh set2,PAX8 inh HTS,LMP1 NFkB inh,aSyn 5UTR inh
CC(=O)c1cccc(Nc2c3c(nc4ccccc24)CCC3)c1,25,-1,21,15,75*
Cc1ccc2nc3n(c2c1)CCCN3,-6,0,-16,2,-7
O=C1CN(C(=O)Cn2ncc(Cl)c(Cl)c2=O)c2ccccc2N1,93*,19,95*,-46,3
CC(Oc1ccc(Cl)cc1Cl)c1nc(-c2ccc(NC(=O)c3ccncc3)cc2)no1 (configuration not stated),20,?,nt,-14,-6
Cc1ccc(S(=O)(=O)N(C)C[C@@H]2OCCCC[C@H](C)Oc3ccc(NC(=O)Nc4ccc(F)cc4)cc3C(=O)N([C@H](C)CO)C[C@@H]2C)cc1,nt,nt,61*,nt,nt
CCCS(=O)(=O)c1cnc(C2COc3ccccc3O2)nc1N (configuration not stated),72*,63,60,71*,68*
O=c1cccc2c1c1cc[nH]c3ccc(=O)n2c31,29,-27,nt,16,79*
COc1ccc(N(CC(=O)Nc2ccccc2C(=O)N2CCCC2)S(C)(=O)=O)cc1,-3,11,13,0,-14
Cc1ccc(N2C(=O)c3cccc4c([N+](=O)[O-])ccc(c34)C2=O)c2cccnc12,74*,92*,15,38,?
CC(C)c1ccccc1OCC(=O)Nc1ccccc1C(=O)N1CCOCC1,9,10,1,6,3
Cc1cc(NC(=S)N(CCN2CCOCC2)Cc2ccccc2F)ccc1Cl,-1,25,12,14,5
COc1ccc(-n2cc(-c3ccc(C)cc3)[n+]3c2SCC3)cc1,71*,79,79*,25,-23
COc1ccccc1S(=O)(=O)N(C)C[C@@H]1Oc2cc(C#CCC3CCCC3)ccc2S(=O)(=O)N([C@@H](C)CO)C[C@@H]1C,nt,nt,76*,nt,nt
C=CCn1c(C)cc(C(=O)CN2NS(=O)(=O)c3ccccc3C2=O)c1C,-56,-61,-55,-27,-32
CCC(C)N1C(=O)CCC1C(=O)N1CCN(c2ccc(F)cc2)CC1 (configuration not stated),0,-2,nt,64*,26
CC(NC(=O)c1c(O)c2ccccc2[nH]c1=O)c1ccccc1 (configuration not stated),-3,-5,-11,3,-28
CCn1c(C)nc2cc(C(=O)N/N=C(\C)c3ccc(OC)cc3O)ccc21,-6,55,1,24,84*
Cc1ccc(N(CC(=O)N2CCc3ccccc32)C2=NC(=O)CS2)cc1,1,10,13,-6,13
C=CCn1c(SCC(=O)Nc2cc(C)on2)nc2c([nH]c3ccccc32)c1=O,31,16,18,-34,9
O=C(Nc1ccc([N+](=O)[O-])cn1)c1cc(-c2cccc(Br)c2)nc2ccccc12,2,-28,115*,1,-38
Cc1ccc(S(=O)(=O)Nc2nccs2)cc1[N+](=O)[O-],-1,-40,1,-1,15
CC(=O)Nc1sc(N/N=C/c2ccccc2)nc1-c1ccc(C)cc1,-43,-13,1,-1,-50
N#CCCCSc1nnc(CSc2nc3ccccc3s2)n1-c1ccccc1,8,16,nt,-7,7
O=C(c1ccc(Br)cc1)c1cc([N+](=O)[O-])ccc1N1CCCCC1,38,2,97*,11,92*
CCS(=O)(=O)c1ncc(Cl)c(C(=O)Nc2ccc(S(=O)(=O)N3CCC(C)CC3)cc2)n1,97*,99*,100*,8,65*
SMILES,MITF TRPM1 inh,Shn3 inh set2,PAX8 inh HTS,LMP1 NFkB inh,aSyn 5UTR inh
O=C1c2ccccc2S(=O)(=O)c2cc(N3CCN(c4ccccc4)CC3)ccc21,nt,nt,2,nt,-19
OC(c1ccccc1)(c1nc(-c2cccc3cccnc23)cs1)C(F)(F)F (configuration not stated),nt,19,11,nt,nt
COc1ccc(-c2csc3ncnc(Nc4ccc(O)cc4)c23)cc1,13,19,6,18,44
CCN1CCN(c2ccc(S(=O)(=O)N3CCCCC3)cc2NC(=O)c2ccc([N+](=O)[O-])s2)CC1,85*,55,nt,1,14
O=C(CN1C(=O)c2ccccc2S1(=O)=O)c1cccc(Br)c1,40,53,1,4,84*
CC(CN1CCCCC1)OC(=O)c1ccc2c(c1)OCO2 (configuration not stated),11,-15,nt,43*,-13
O=C(CSc1nnc(NC(=O)c2ccc(S(=O)(=O)N3CCOCC3)cc2)s1)Nc1ccccc1C(F)(F)F,9,8,69*,2,5
FC(F)(F)c1cc(CCN2CCNC[C@@H]2CC2CCCCC2)cc(C(F)(F)F)c1,64*,3,11,-7,nt
O=C(Nc1ccc(F)cc1)N1CCCCN2[C@H](CO)[C@@H](c3ccc(C4=CCCCC4)cc3)[C@H]2C1,nt,nt,74*,nt,nt
CC(=O)C1C(c2cccc(F)c2)NC(=O)NC1(O)C(F)(F)F (configuration not stated),0,2,13,7,12
Cc1ccc(-c2csc3ncnc(SCC(N)=O)c23)cc1,-8,-1,-10,4,11
CCCCCCCCC[n+]1cccc2c3ccccc3ccc21,93*,89*,nt,48*,69*
COC(=O)c1cc(NC2c3ccccc3C(=O)N2CCN2CCOCC2)cc(C(=O)OC)c1 (configuration not stated),nt,-20,4,-5,-11
CCCCOCCCNc1ncnc2c1[nH]c1ccccc12,11,83*,nt,15,-53
CCOc1ccc(S(=O)(=O)N2CCC(C(=O)Nc3cccc(NC(C)=O)c3)CC2)cc1,14,-4,-10,2,20
C[C@@H]1CCCCO[C@H](CN(C)C(=O)Nc2cccc3ccccc23)[C@@H](C)CN([C@H](C)CO)C(=O)c2cc(NC(=O)Nc3ccc(F)cc3)ccc2O1,nt,nt,26,nt,nt
C[C@@H]1CN([C@@H](C)CO)C(=O)Cc2cc(NC(=O)Nc3ccc(C(F)(F)F)cc3)ccc2O[C@H]1CN(C)Cc1ccc(Cl)c(Cl)c1,nt,nt,104*,nt,nt
COc1ccc2cc1Oc1ccc(cc1)CC1c3c(cc(OC)c4c3Oc3cc5c(cc3O4)CCNC5C2)CCN1C (configuration not stated),109*,54,nt,-32,114*
Cc1nc(SCC(=O)Nc2ccc(F)cc2)c(C#N)c(C)c1CC(=O)c1ccc(Br)cc1,65*,33,nt,4,26
C[C@@H]1CN([C@@H](C)CO)C(=O)c2cc(NS(=O)(=O)c3ccc(Cl)cc3)ccc2O[C@@H](C)CCCCO[C@H]1CN(C)Cc1ccccc1,nt,nt,0,nt,nt
COc1ccc(OC(C)C(=O)Nc2ccc([N+](=O)[O-])cc2)cc1 (configuration not stated),12,26,-4,3,-6
